From PubChem BioAssay
Several values for one entry are separate records, joined by “and”; a condition that tells them apart may be missing. Equal entries are not always repeated. Activity calls are given as the source filed them. Cut-off read from the data, not from the text of the source, unless noted: active = parasite load remaining mostly below about 12% (no sharp cut-off); inactive = mostly above about 10%. Non-standard residues stand in square brackets, D forms with d. Residues, ends and D or L forms follow the SMILES beside them. pGlu = O=C1CC[C@@H](C(=O)O)N1; Thz = O=C(O)[C@@H]1CSCN1

Test system: not listed separately
Experiment: P. berghei load reduction in hepatocytes – cell-based, HepG2, luciferase luminescence, HepG2 viability, primary screen (AID 624349);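 note: 100% = mean of DMSO negative control wells on the same plate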
Settings: P. berghei liver stage in HepG2, luciferase luminescence, concentration not given here; parasite load remaining: stronger effect = lower value; viability: measured here: HepG2 viability without parasites

Row | Compound | viability | parasite load remaining
1 | O=C1CN2Cc3c(ccc(Cl)c3Cl)N=C2N1 | 99.2% and 69.6% and 96.5% | 45.6% (inactive) and 99.2% (inactive) and 57.7% (inactive)
2 | CNCC[C@H](Oc1cccc2ccccc12)c1cccs1 | 101% and 64.7% and 0.245% | 36.5% (inactive) and 51.1% (inactive) and -0.135% (inactive)
3 | O=c1[nH]c(=O)n(C2CCCO2)cc1F (stereo unspecified) | 73.5% and 76.5% | 107% (inactive) and 21.2% (inactive)
4 | CSc1nc2cc(Oc3cccc(Cl)c3Cl)c(Cl)cc2[nH]1 | 78.3% | 14.4% (inactive)
5 | CN(C)CCc1c[nH]c2ccc(Cn3cncn3)cc12 | 99.5% and 78.1% | 45% (inactive) and 103% (inactive)
6 | COc1ccc(C[C@H](C)NC[C@@H](O)c2ccc(O)c(NC=O)c2)cc1 | 77.1% | 66.9% (inactive)
7 | CC(C)C[C@H](NC(=O)[C@@H](O)[C@H](N)Cc1ccccc1)C(=O)O | 136% | 23.8% (inactive)
8 | C[C@@H](c1ncncc1F)[C@](O)(Cn1cncn1)c1ccc(F)cc1F | 75.1% | 100% (inactive)
9 | CCOC(=O)c1ccc(OC(=O)CCCCCN=C(N)N)cc1 | 77.4% and 88.1% | 117% (inactive) and 36.3% (inactive)
10 | Cc1c(C(=O)NN2CCCCC2)nn(-c2ccc(Cl)cc2Cl)c1-c1ccc(I)cc1 | 70.4% | 23% (inactive)
11 | CC(=O)NC[C@H]1CN(c2ccc(N3CCOCC3)c(F)c2)C(=O)O1 | 74.1% and 114% | 99.9% (inactive) and 45% (inactive)
12 | CC(CCCCC(=O)Nc1ccc(C(F)(F)F)cc1)NCCc1cnc[nH]1 (stereo unspecified) | 67% | 54.5% (inactive)
13 | O=C1CC[C@@H](C(=O)N2CSC[C@H]2C(=O)O)N1 ([pGlu]-[Thz]-OH) | 115% | 123% (inactive)
14 | CN/C(=C\[N+](=O)[O-])NCCSCc1csc(CN(C)C)n1 | 104% and 78.4% | 44.5% (inactive) and 113% (inactive)
15 | CNCC[C@@H](Oc1ccccc1C)c1ccccc1 | 66.2% | 70.5% (inactive)
16 | Cc1cccc(CCN2CCC(C(=O)c3ccc(NS(C)(=O)=O)cc3)CC2)n1 | 75.4% | 49.2% (inactive)
17 | CN(C)CCOc1ccc(/C(=C(/CCCl)c2ccccc2)c2ccccc2)cc1 | 97.2% and 73.5% | 2.65% (inactive) and 4% (inactive)
18 | CC(C)(S)C(N)C(=O)O (stereo unspecified) | 95.3% and 72.3% and 93.1% | 70.2% (inactive) and 91.2% (inactive) and 22.9% (inactive)
19 | CC[C@H]1OC(=O)[C@H](C)[C@@H](O[C@H]2C[C@@](C)(OC)[C@@H](O)[C@H](C)O2)[C@H](C)[C@@H](O[C@@H]2O[C@H](C)C[C@H](N(C)C)[C@H]2O)[C@](C)(O)C[C@@H](C)CN(C)[C@H](C)[C@@H](O)[C@]1(C)O | 118% and 82.2% and 91.4% | 58.8% (inactive) and 152% (inactive) and 299% (inactive)
20 | NCC(O)c1ccc(O)c(O)c1 (stereo unspecified) | 90.4% | 46.6% (inactive)
21 | CN1CC(=O)N2[C@H](c3ccc4c(c3)OCO4)c3[nH]c4ccccc4c3C[C@@H]2C1=O | 81.8% | 101% (inactive)
22 | C/C(=C\C(=O)OCCCCCCCCC(=O)O)C[C@@H]1OC[C@H](C[C@@H]2O[C@H]2[C@@H](C)[C@H](C)O)[C@@H](O)[C@H]1O | 116% | 65% (inactive)
23 | C[C@H]1O[C@H](O[C@H]2[C@H](O)[C@@H](O)[C@@H](O[C@H]3[C@H](O)[C@@H](O)C(O)O[C@@H]3CO)O[C@@H]2CO)[C@H](O)[C@@H](O)[C@@H]1N[C@H]1C=C(CO)[C@@H](O)[C@H](O)[C@H]1O (stereo partly specified) | 104% and 111% | 61.3% (inactive) and 108% (inactive)
24 | CCCCN1CCCC1CNC(=O)c1cc(C#N)c2ccccc2c1OC (stereo unspecified) | 66.3% | 35.8% (inactive)
25 | COc1ccc2[nH]c(S(=O)Cc3ncc(C)c(OC)c3C)nc2c1 (stereo unspecified) | 78.3% | 75.4% (inactive)
26 | COc1c(N2C[C@@H]3CCCN[C@@H]3C2)c(F)cc2c(=O)c(C(=O)O)cn(C3CC3)c12 | 70.8% | 52.8% (inactive)
27 | COc1nc(C)nc(Cl)c1NC1=NCCN1 | 72.6% and 70.2% | 85.8% (inactive) and 79.7% (inactive)
28 | CC(Cc1ccc(O)c(O)c1)(NN)C(=O)O (stereo unspecified) | 97.1% and 84.8% | 41.4% (inactive) and 31.2% (inactive)
29 | Cc1cc2c(s1)Nc1ccccc1N=C2N1CCN(C)CC1 | 151% and 67.6% and 138% | 58.8% (inactive) and 82.2% (inactive) and 32.6% (inactive)

Test system: Hepatitis C virus NS3 helicase
Experiment: blockers of NS3h binding to ssDNA – biochemical, fluorescence polarization, LOPAC1280 library, primary screen (AID 687035; in the data active = inhibition above about 37%)
Settings: Purified HCV NS3 helicase, Cy5-dT15 ssDNA binding fluorescence polarization; stronger effect = higher value; concentration not given here

Row | Compound | inhibition
30 | CC(C)C[C@H](NC(=O)[C@@H](O)[C@H](N)Cc1ccccc1)C(=O)O | -4% (inactive)
31 | CN(C)CCCC1(c2ccc(F)cc2)OCc2cc(C#N)ccc21 (stereo unspecified) | -4% (inactive)
32 | CC(C)NCC(O)c1ccc(NS(C)(=O)=O)cc1 (stereo unspecified) | -2% (inactive)
33 | O=C(c1ccc(OCCN2CCCCC2)cc1)c1c(-c2ccc(O)cc2)sc2cc(O)ccc12 | -6% (inactive)
34 | NCC(O)c1ccc(O)c(O)c1 (stereo unspecified) | -3% (inactive)
35 | Cc1cnc(C(=O)NCCc2ccc(S(=O)(=O)NC(=O)NC3CCCCC3)cc2)cn1 | -1% (inactive)
36 | CCN(CC)CC#CCOC(=O)C(O)(c1ccccc1)C1CCCCC1 (stereo unspecified) | -3% (inactive)
37 | COc1nc(C)nc(Cl)c1NC1=NCCN1 | -4% (inactive)
